The list is not random: actives were taken first. Their share in the collection is about 2.9%.
PfGluPho inh = PfG6PD enzyme inhibitors, primary screen, biochemical, fluorescence intensity, uHTS. inhibition, % at 20 µM. glucose-6-phosphate dehydrogenase-6-phosphogluconolactonase (Plasmodium falciparum 3D7). hit rate 0.78% among 350,000. PfGluPho enzyme, NADPH resazurin-diaphorase fluorescence;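 active = inhibition reaching at least a set limit at 20 µM in the primary screen, cut at about 59% in these data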
H9c2 TAG inh = inhibitors of triacylglycerol accumulation, primary screen, cell-based, uHTS, fluorescence, H9c2. H9c2 cells, Nile Red lipid (TAG) fluorescence; cells loaded with 200 µM oleic acid. inhibition, % at 12.5 µM. hit rate 0.66% among 230,000;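 active = pattern-corrected inhibition of lipid staining of at least 50% with the nuclear-stain viability signal not falling by more than 50%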
A3G deaminase = APOBEC3G DNA deaminase inhibitors, primary screen, biochemical, fluorescence, single-stranded DNA substrate, uHTS. DNA dC->dU-editing enzyme APOBEC-3G (Homo sapiens), Q9HC16. recombinant A3G, ssDNA deamination FAM/TAMRA fluorescence. inhibition, % at 20 µM. hit rate 0.28% among 330,000;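 active = inhibition of at least 40% at 20 µM, with no more than 30% in the related APOBEC3A deaminase screen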
Target sequence (Q9HC16 whole entry, looked up): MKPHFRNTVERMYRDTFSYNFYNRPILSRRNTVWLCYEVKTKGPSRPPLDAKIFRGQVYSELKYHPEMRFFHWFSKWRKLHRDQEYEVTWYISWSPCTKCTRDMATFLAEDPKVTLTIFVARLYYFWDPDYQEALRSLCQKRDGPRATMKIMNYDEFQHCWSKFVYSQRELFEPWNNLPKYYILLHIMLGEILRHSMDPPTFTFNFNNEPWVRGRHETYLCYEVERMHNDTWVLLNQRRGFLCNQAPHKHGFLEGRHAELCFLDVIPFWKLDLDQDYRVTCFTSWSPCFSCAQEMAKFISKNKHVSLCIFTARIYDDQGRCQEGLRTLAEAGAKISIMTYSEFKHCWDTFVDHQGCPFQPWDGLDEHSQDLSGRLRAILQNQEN
APOBEC3A inh = APOBEC3A ssDNA deaminase inhibitors, primary screen, selectivity assay for APOBEC3G inhibitor project, biochemical, FAM/TAMRA oligo cleavage fluorescence; recombinant A3A, FAM/TAMRA ssDNA deamination fluorescence; inhibition, % at 20 µM; hit rate 0.41% among 330,000;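 active = at least 40% inhibition at 20 µM here, with at most 30% in a related deaminase screen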
Target sequence (P31941 whole entry, looked up): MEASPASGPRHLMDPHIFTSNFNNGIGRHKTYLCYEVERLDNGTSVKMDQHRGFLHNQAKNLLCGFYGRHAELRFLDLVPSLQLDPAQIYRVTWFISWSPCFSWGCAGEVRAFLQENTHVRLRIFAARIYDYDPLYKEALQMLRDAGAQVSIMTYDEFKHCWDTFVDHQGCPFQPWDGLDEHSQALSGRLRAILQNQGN
NadD block = inhibitors of S. aureus NadD, primary screen, biochemical, colorimetric, uHTS; hit rate 0.78% among 360,000; purified NadD enzyme, colorimetric absorbance read-out; inhibition, % at 20 µM; AID 602399, 2012; Nicotinate-nucleotide adenylyltransferase NadD (Staphylococcus aureus N315); in the data active = inhibition above about 26%
H9c2 protect = cardioprotection against H2O2-induced cell death, primary screen, uHTS, H9c2 cells, ATPLite luminescence | protection from H2O2 cell death, % at 20 µM | H9c2 cardiomyocytes, H2O2 injury protection, 2 h | hit rate 0.63% among 360,000 | AID 588492, 2011;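 active = compounds giving at least 50% protection of heart cells from peroxide-induced death in the single-dose screen, raw or plate-pattern-corrected value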
PfGluPho conf = PfG6PD inhibitors, hit retest, confirmation, biochemical, fluorescence intensity, single concentration; AID 504753, 2011; shares compounds with PfGluPho inh; hit rate 34% among 2,400; inhibition, % at 20 µM; recombinant PfGluPho, NADPH-diaphorase-resazurin fluorescence;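 active = inhibition of at least 50% at 20 µM in any single replicate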
Diaphorase 10uM = diaphorase inhibitors and chemical oxidizers, confirmation, counter-screen for P. falciparum G6PD inhibitor project, biochemical, fluorescence intensity, 10 µM NADPH; inhibition, % at 20 µM; shares compounds with PfGluPho inh; diaphorase-coupled resazurin reduction, NADPH 10 uM; hit rate 39% among 820;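 active = average inhibition reaching 50% or more with the compound at 20 µM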;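 note: resorufin red fluorescence formed as diaphorase reduces resazurin using NADPH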
Diaphorase 30uM = diaphorase inhibitors and chemical oxidizers, confirmation, counter-screen for P. falciparum G6PD inhibitor project, biochemical, fluorescence intensity, 30 µM NADPH. shares compounds with PfGluPho inh. Diaphorase/resazurin coupled assay, resorufin fluorescence. inhibition, % at 20 µM. hit rate 29% among 820;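 active = inhibition averaging 50% or more, tested at 20 µM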
Hits are given with their value.

What do the screens show for `CN(CC(=O)Nc1ccc(N2CCOCC2)cc1)C(=O)Cc1ccccc1`?
PfGluPho inh: inactive; H9c2 TAG inh: inactive; A3G deaminase: inactive; APOBEC3A inh: inactive; NadD block: inactive; H9c2 protect: inactive

Results for Cc1ccc(NC2=C/C(=N\S(=O)(=O)c3cccs3)c3ccccc3C2=O)c(C)c1 ?
PfGluPho inh: 102.1; H9c2 TAG inh: inactive; A3G deaminase: inactive; APOBEC3A inh: inactive; NadD block: inactive; H9c2 protect: inactive; PfGluPho conf: 58.3; Diaphorase 10uM: 59.9; Diaphorase 30uM: 56.5

How did COc1ccc(-n2cc([N+](=O)[O-])c(=O)c3ccc(Cl)cc32)cc1 do in these assays?
PfGluPho inh: inactive; H9c2 TAG inh: inactive; A3G deaminase: inactive; APOBEC3A inh: inactive; NadD block: inactive; H9c2 protect: inactive

How did COc1ccc(C(=O)NCCCC2CCCC2)cc1OC1CCN(C(C)C)CC1 do in these assays?
PfGluPho inh: inactive; H9c2 TAG inh: inactive; NadD block: inactive; H9c2 protect: inactive

What do the screens show for `CCOC(=O)c1nn(-c2ccc(OC)cc2)c(=O)c2c(N)scc12`?
PfGluPho inh: inactive; A3G deaminase: inactive; APOBEC3A inh: inactive; NadD block: inactive; H9c2 protect: inactive

Results for O=C(O)c1ccc(N2CC3CC(C2)c2cccc(=O)n2C3)c(NC(=S)Nc2ccc(Cl)cc2Cl)c1 (stereo unspecified) ?
PfGluPho inh: 59; H9c2 TAG inh: inactive; A3G deaminase: inactive; APOBEC3A inh: inactive; NadD block: inactive; H9c2 protect: inactive; PfGluPho conf: inactive

How did COc1ccc(C(=O)CC(Nc2ccc([N+](=O)[O-])cc2)c2ccc(OC)cc2)cc1 (stereo unspecified) do in these assays?
PfGluPho inh: inactive; A3G deaminase: inactive; APOBEC3A inh: inactive; NadD block: inactive; H9c2 protect: inactive

What do the screens show for `Cc1ccc(N)cc1O`?
PfGluPho inh: 65; A3G deaminase: inactive; APOBEC3A inh: inactive; NadD block: inactive; H9c2 protect: inactive; PfGluPho conf: inactive

How did Cc1cccc(C)c1NC(=O)CSc1nnc(-c2ccco2)c(-c2ccco2)n1 do in these assays?
PfGluPho inh: 63; H9c2 TAG inh: inactive; A3G deaminase: inactive; APOBEC3A inh: inactive; NadD block: 32; H9c2 protect: inactive; PfGluPho conf: inactive

Results for CCOC(=O)C1=C(C)Nc2ccccc2N/C1=N\S(=O)(=O)c1ccccc1 ?
PfGluPho inh: inactive; H9c2 TAG inh: inactive; A3G deaminase: inactive; APOBEC3A inh: inactive; NadD block: inactive; H9c2 protect: inactive

Results for COc1ccc(CN2C(=NC(=O)C3CCCO3)SC3CS(=O)(=O)CC32)cc1OC (stereo unspecified) ?
PfGluPho inh: inactive; A3G deaminase: inactive; APOBEC3A inh: inactive; NadD block: inactive; H9c2 protect: inactive

What do the screens show for `CC(=O)c1sc(NC(=O)c2ccc(C)c(C)c2)nc1C`?
PfGluPho inh: inactive; H9c2 TAG inh: inactive; A3G deaminase: inactive; APOBEC3A inh: inactive; NadD block: inactive; H9c2 protect: inactive

How did N#Cc1cn(CCCOc2ccccc2)c2ccccc12 do in these assays?
PfGluPho inh: 61; A3G deaminase: inactive; APOBEC3A inh: inactive; NadD block: inactive; H9c2 protect: inactive; PfGluPho conf: inactive

How did CC(=O)c1ccc(NC(=O)C2CC(=O)N(C(C)C)C2)cc1 (stereo unspecified) do in these assays?
PfGluPho inh: inactive; H9c2 TAG inh: inactive; A3G deaminase: inactive; APOBEC3A inh: inactive; NadD block: inactive; H9c2 protect: inactive

How did Cc1ccnc(NC(c2ccccc2)c2ccc3cccnc3c2O)c1 (stereo unspecified) do in these assays?
PfGluPho inh: inactive; H9c2 TAG inh: inactive; NadD block: inactive; H9c2 protect: inactive

What do the screens show for `CN1CC(=O)N(CC(=O)Nc2ccc(N(C)C)cc2)c2ccccc2C1=O`?
PfGluPho inh: 63; H9c2 TAG inh: inactive; A3G deaminase: inactive; APOBEC3A inh: inactive; NadD block: inactive; H9c2 protect: inactive; PfGluPho conf: inactive

What do the screens show for `Cc1cccc(C(=O)OCC(=O)NCc2ccc3c(c2)OCO3)c1C`?
PfGluPho inh: inactive; H9c2 TAG inh: inactive; A3G deaminase: inactive; APOBEC3A inh: inactive; NadD block: inactive; H9c2 protect: inactive

What do the screens show for `CCNc1nc(NC(C)C)nc(NS(=O)(=O)c2ccc(N)cc2)n1`?
PfGluPho inh: inactive; A3G deaminase: inactive; APOBEC3A inh: inactive; NadD block: inactive; H9c2 protect: inactive

Results for CCC(NC(C)C)C(O)c1ccc(O)c(O)c1 (stereo unspecified) ?
PfGluPho inh: inactive; H9c2 TAG inh: inactive; A3G deaminase: inactive; APOBEC3A inh: inactive; NadD block: inactive; H9c2 protect: inactive

What do the screens show for `CN(C(=O)c1ccc(NC(=O)Cc2cccc(NC(=O)C3CCN(C(=O)C4CCCCC4)CC3)c2)cc1)C1CCCC1`?
PfGluPho inh: inactive; H9c2 TAG inh: inactive; A3G deaminase: inactive; APOBEC3A inh: inactive; NadD block: inactive; H9c2 protect: inactive

What do the screens show for `NC(=O)CN(c1ccc([N+](=O)[O-])cc1)S(=O)(=O)c1ccccc1`?
PfGluPho inh: inactive; H9c2 TAG inh: inactive; A3G deaminase: inactive; APOBEC3A inh: inactive; NadD block: inactive; H9c2 protect: inactive

How did Cc1ccccc1OCC(=O)N/N=C/c1cn(C)c2ccccc12 do in these assays?
PfGluPho inh: 64.1; H9c2 TAG inh: inactive; A3G deaminase: inactive; APOBEC3A inh: inactive; NadD block: inactive; H9c2 protect: inactive; PfGluPho conf: inactive

What do the screens show for `COc1ccc(C(=O)Nc2cc(Cl)ccc2C(=O)O)cc1`?
PfGluPho inh: 105; H9c2 TAG inh: inactive; A3G deaminase: inactive; APOBEC3A inh: inactive; NadD block: inactive; H9c2 protect: inactive; PfGluPho conf: 51; Diaphorase 10uM: inactive; Diaphorase 30uM: inactive

What do the screens show for `COC(=O)[C@@H](NCc1cccc(CN[C@H](C(=O)OC)c2ccccc2)c1)c1ccccc1`?
PfGluPho inh: inactive; H9c2 TAG inh: inactive; A3G deaminase: inactive; APOBEC3A inh: inactive; NadD block: inactive; H9c2 protect: inactive

Screens as filed in PubChem.
